The values below come from PubChem BioAssay (EPA / NIEHS).

Read-out in experiment [1]: Transforming growth factor beta 1 (TGFb1), TGFB1 (gene 7040)
Kind of experiment: BSK_KF3CT_TGFb1: BioMAP Diversity Plus: KF3CT Assay for Transforming growth factor beta 1 (TGFb1) Biomarker Activity (AID 2283072). The conditions noted are these: primary human keratinocytes with fibroblasts; actives raise or lower the signal. In outline: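 Read-out: ELISA for TGF-b1 in keratinocyte/foreskin fibroblast human skin co-culture, 24 h after dosing; bidirectional curve fit vs DMSO baseline; gain or loss of signal scored.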

Read-out in experiment [2]: C-C motif chemokine 2 (Homo sapiens) (UniProt P13500)
In words: BSK_KF3CT_MCP1: BioMAP Diversity Plus: KF3CT Assay for Monocyte Chemoattractant Protein 1 (MCP1/CCL2) Biomarker Activity (AID 2283073). The conditions noted are these: primary human keratinocytes with fibroblasts; actives raise or lower the signal. In outline: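 Keratinocytes and foreskin fibroblasts were co-cultured, dosed with chemical, and sampled 24 h later. MCP-1 was quantified by ELISA, and the endpoint was analyzed with bidirectional fitting using DMSO as negative control.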

Read-out in experiment [3]: Matrix Metallopeptidase 9 (MMP9), MMP9 (gene 4318)
In words: BSK_KF3CT_MMP9: BioMAP Diversity Plus: KF3CT Assay for Matrix Metallopeptidase 9 (MMP9) Biomarker Activity (AID 2283074).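 For AC50: MMP9 protein level quantified by ELISA in the co-culture.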 The conditions noted are these: primary human keratinocytes with fibroblasts; actives raise or lower the signal. The gist of the method: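 MMP-9 quantified by ELISA after 24 h chemical treatment of primary human skin keratinocyte/fibroblast co-cultures; gain or loss fitted against DMSO, with parallel SRB staining (0.1% SRB, 560 nm) for overt cytotoxicity.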

Read-out in experiment [4]: urokinase plasminogen activator (uPA), PLAU (gene 5328)
Kind of experiment: BSK_KF3CT_uPA: BioMAP Diversity Plus: KF3CT Assay for urokinase plasminogen activator (uPA) Biomarker Activity (AID 2283075). As to conditions: primary human keratinocytes with fibroblasts; actives raise or lower the signal. The gist of the method:
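ELISA read-out of uPA 24 h after dosing human skin keratinocytes co-cultured with foreskin fibroblasts. Signal change fitted both ways relative to DMSO; sulforhodamine B on parallel cultures marks overt cytotoxicity.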

Read-out in experiment [5]: CD40, CD40 (gene 958)
In words: BSK_LPS_CD40: BioMAP Diversity Plus: LPS Assay for CD40 Biomarker Activity (AID 2283076). The conditions noted are these: primary human HUVEC with PBMC; actives raise or lower the signal. The gist of the method: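 CD40 signal, measured by ELISA, is fitted in both directions relative to DMSO vehicle. The system is an LPS-driven human vascular primary co-culture of endothelial cells and PBMC, sampled 24 h after compound addition.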

Read-out in experiment [6]: E-selectin (Homo sapiens) (UniProt P16581)
Kind of experiment: BSK_LPS_Eselectin: BioMAP Diversity Plus: LPS Assay for Eselectin Biomarker Activity (AID 2283077). As to conditions: primary human HUVEC with PBMC; actives raise or lower the signal. In outline:
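Signal of E-selectin, detected by ELISA, served as the endpoint; cells were umbilical vein endothelium with PBMC, read 24 h after treatment. DMSO defined baseline, and both increases and decreases were fitted.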

Read-out in experiment [7]: Interleukin-8 (IL8), CXCL8 (gene 3576)
In words: BSK_LPS_IL8: BioMAP Diversity Plus: LPS Assay for Interleukin-8 (IL8) Biomarker Activity (AID 2283078). The conditions noted are these: primary human HUVEC with PBMC; actives raise or lower the signal. The gist of the method:
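Endothelial cells and PBMC from human donors are co-cultured, treated with chemicals and LPS, then assayed for IL-8 by ELISA after 24 h. Parallel SRB staining (0.1% SRB after 10% TCA fixation, 560 nm) flags cytotoxicity.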

The nature of experiment [8]: BSK_LPS_SRB: Viability Assessment in the BioMAP Diversity Plus: LPS Assay (AID 2283079).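 Note: total protein by sulforhodamine B absorbance as a cytotoxicity measure; measured one day after compound addition; fitted in both directions against DMSO so loss or gain of signal counts.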 The conditions noted are these: primary human HUVEC with PBMC. The gist of the method: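 Overt cytotoxicity was gauged by sulforhodamine B total-protein staining in a primary human vascular endothelial and mononuclear cell co-culture 24 h post-dosing. Activity was fitted in both directions relative to DMSO.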

Read-out in experiment [9]: Interleukin-1 alpha (IL1a), IL1A (gene 3552)
In words: BSK_LPS_IL1a: BioMAP Diversity Plus: LPS Assay for Interleukin-1 alpha (IL1a) Biomarker Activity (AID 2283080). The conditions noted are these: primary human HUVEC with PBMC; actives raise or lower the signal. In outline: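 Measured: IL-1 alpha via ELISA at 24 h in LPS-activated human umbilical vein endothelium–PBMC co-culture. Baseline: DMSO, bidirectional fitting.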

Read-out in experiment [10]: Monocyte Chemoattractant Protein-1 (MCP1), CCL2 (gene 6347)
Kind of experiment: BSK_LPS_MCP1: BioMAP Diversity Plus: LPS Assay for Monocyte Chemoattractant Protein-1 (MCP1) Biomarker Activity (AID 2283081).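 For AC50: secreted MCP-1 protein quantified by ELISA in culture supernatant.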 The conditions noted are these: primary human HUVEC with PBMC; actives raise or lower the signal. The gist of the method:
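LPS-stimulated HUVEC/PBMC co-culture; chemical, 24 h; MCP-1 by ELISA; bidirectional fit vs DMSO; cytotoxicity via SRB (0.1% stain, 10% TCA fix, 560 nm) in parallel wells.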

Experiment [11] can be described thus: BSK_LPS_PGE2: BioMAP Diversity Plus: LPS Assay for Prostaglandin E2 (PGE2) Biomarker Activity (AID 2283082).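 For AC50: secreted prostaglandin E2 measured by ELISA in LPS-stimulated co-culture.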 As to conditions: primary human HUVEC with PBMC; actives raise or lower the signal. The gist of the method: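 ELISA read-out of PGE2 from human umbilical vein endothelial cells co-cultured with peripheral blood mononuclear cells under LPS, 24 h post-dose. Gain or loss of signal scored relative to DMSO baseline.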

Read-out in experiment [12]: Macrophage colony-stimulating factor (MCSF), CSF1 (gene 1435)
Kind of experiment: BSK_LPS_MCSF: BioMAP Diversity Plus: LPS Assay for Macrophage colony-stimulating factor (MCSF) Biomarker Activity (AID 2283083). The conditions noted are these: primary human HUVEC with PBMC; actives raise or lower the signal. The gist of the method:
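Compound is added to a human vascular primary co-culture of umbilical vein endothelium and blood mononuclear cells. After 24 h, M-CSF is quantified by ELISA. Signal changes are fitted in both directions against DMSO.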

Read-out in experiment [13]: Tissue Factor, F3 (gene 2152)
In words: BSK_LPS_TissueFactor: BioMAP Diversity Plus: LPS Assay for Tissue Factor Biomarker Activity (AID 2283084). The conditions noted are these: primary human HUVEC with PBMC; actives raise or lower the signal. In outline: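 In this co-culture system of umbilical vein endothelium with PBMC, stimulated with LPS, cell-surface CD142 is detected by ELISA at 24 h. Endpoint values derive from bidirectional fitting, DMSO serving as baseline.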

Read-out in experiment [14]: Tumor necrosis factor (Homo sapiens) (UniProt P01375)
Kind of experiment: BSK_LPS_TNFa: BioMAP Diversity Plus: LPS Assay for Tumour Necrosis Factor alpha (TNFa) Biomarker Activity (AID 2283085).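 For AC50: TNFa protein level quantified by ELISA in the co-culture.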 As to conditions: primary human HUVEC with PBMC; actives raise or lower the signal. In outline:
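HUVEC/PBMC co-culture, LPS-stimulated; 24 h post-dose; TNFa by ELISA; gain or loss of signal fitted bidirectionally vs DMSO baseline.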

Read-out in experiment [15]: Vascular cell adhesion molecule 1 (VCAM1), VCAM1 (gene 7412)
In words: BSK_LPS_VCAM1: BioMAP Diversity Plus: LPS Assay for Vascular cell adhesion molecule 1 (VCAM1) Biomarker Activity (AID 2283086). As to conditions: primary human HUVEC with PBMC; actives raise or lower the signal. In outline: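 ELISA read-out of VCAM-1 at 24 h post-dosing in an LPS-driven HUVEC/PBMC primary human co-culture; gain or loss of signal fitted bidirectionally against DMSO baseline. Cytotoxicity tracked in parallel cultures by SRB total-protein staining.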

Read-out in experiment [16]: CD40, CD40 (gene 958)
In words: BSK_SAg_CD40: BioMAP Diversity Plus: SAg Assay for CD40 Biomarker Activity (AID 2283088). The conditions noted are these: primary human HUVEC with PBMC; actives raise or lower the signal. The gist of the method: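 Fluorescence ELISA read-out of CD40 from umbilical vein endothelium plus peripheral blood mononuclear cells, sampled 24 h after dosing. Values come from bidirectional curve fitting with DMSO as baseline.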

Read-out in the next experiment: CD69, CD69 (gene 969)
In words: BSK_SAg_CD69: BioMAP Diversity Plus: SAg Assay for CD69 Biomarker Activity (AID 2283089).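 For AC50: cell surface CD69 protein quantified by ELISA with fluorescence detection.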 As to conditions: primary human HUVEC with PBMC; actives raise or lower the signal. In outline:
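ELISA, fluorescence read-out: CD69 on human umbilical vein endothelial cell + PBMC co-culture, 24 h post-dosing. Gain or loss of signal fitted bidirectionally against DMSO baseline.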

Read-out in experiment [17]: Monocyte Chemoattractant Protein-1 (MCP1), CCL2 (gene 6347)
In words: BSK_SAg_MCP1: BioMAP Diversity Plus: SAg Assay for Monocyte Chemoattractant Protein-1 (MCP1) Biomarker Activity (AID 2283090). The conditions noted are these: primary human HUVEC with PBMC; actives raise or lower the signal. The gist of the method: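 Values derive from bidirectional fitting of ELISA-measured MCP1 against DMSO controls. Readings were taken 24 h after dosing human vascular endothelial cells co-cultured with peripheral blood mononuclear cells under superantigen stimulation.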

Read-out in experiment [18]: E-selectin (Homo sapiens) (UniProt P16581)
In words: BSK_SAg_Eselectin: BioMAP Diversity Plus: SAg Assay for Eselectin Biomarker Activity (AID 2283091). The conditions noted are these: primary human HUVEC with PBMC; actives raise or lower the signal. In outline:
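Primary human endothelial cells and peripheral blood mononuclear cells were co-cultured and exposed to chemical for 24 hours. E-selectin levels were then quantified by ELISA, with bidirectional curve fitting normalised to DMSO controls.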

SMILES strings stand for the structures. Activity calls are given as the source filed them. Rule for the calls: active = hit-call score of the fitted dose curve at least 0.9, where 1 is the maximum; inactive = score below 0.9.

For orientation: AC50 means the concentration giving half of the maximal activity seen.

Sequence of E-selectin (Homo sapiens) (P16581 whole entry, looked up): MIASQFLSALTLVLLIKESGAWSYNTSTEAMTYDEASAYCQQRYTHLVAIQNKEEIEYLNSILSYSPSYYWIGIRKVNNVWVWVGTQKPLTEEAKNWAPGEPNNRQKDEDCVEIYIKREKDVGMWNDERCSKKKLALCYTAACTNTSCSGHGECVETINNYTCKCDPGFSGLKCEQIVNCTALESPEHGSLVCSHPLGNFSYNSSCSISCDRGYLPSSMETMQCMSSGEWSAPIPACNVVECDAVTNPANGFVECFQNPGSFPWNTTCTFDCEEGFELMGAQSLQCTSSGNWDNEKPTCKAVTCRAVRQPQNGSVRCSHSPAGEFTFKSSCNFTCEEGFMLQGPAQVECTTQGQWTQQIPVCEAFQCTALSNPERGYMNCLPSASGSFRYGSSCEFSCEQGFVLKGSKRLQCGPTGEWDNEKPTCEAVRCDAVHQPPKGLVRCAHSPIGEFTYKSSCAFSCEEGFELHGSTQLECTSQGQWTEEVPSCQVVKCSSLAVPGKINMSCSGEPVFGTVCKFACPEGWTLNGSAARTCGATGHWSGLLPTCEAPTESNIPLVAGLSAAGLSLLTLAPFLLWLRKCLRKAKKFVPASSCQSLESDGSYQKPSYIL
Sequence of Tumor necrosis factor (Homo sapiens) (P01375 whole entry, looked up): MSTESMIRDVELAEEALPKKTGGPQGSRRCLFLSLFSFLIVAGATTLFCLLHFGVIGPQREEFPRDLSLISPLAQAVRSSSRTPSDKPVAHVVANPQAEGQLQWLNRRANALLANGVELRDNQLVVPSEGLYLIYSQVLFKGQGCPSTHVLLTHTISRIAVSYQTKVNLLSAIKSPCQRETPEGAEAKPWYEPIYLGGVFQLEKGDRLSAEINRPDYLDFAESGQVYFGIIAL

Consider `CC=CC(=O)C1=C(C)C=CCC1(C)C`, for which the outcome is “inactive” in [1]; “inactive” in experiment [2]; “inactive” in [3]; “inactive” in experiment [4]; “inactive” with CD40, CD40 (gene 958) [5]; “inactive” in experiment [6]. Moreover, the result in [7], in experiment [8], in [9], in [10], in [11] and in experiment [12] was inactive. Also, the outcome in experiment [13] was “inactive”; in [14] it was “inactive”; in experiment [15], “inactive”; in the experiment with CD40, CD40 (gene 958) [16] it was “inactive”; in the experiment with CD69, CD69 (gene 969), “inactive”; in experiment [17], “inactive”. In addition, the result in experiment [18] was inactive.

Consider `CCCCCCCC1CCCC1=O` (configuration not stated), for which the half-maximal activity concentration (AC50) was 36300 nM (active) in experiment [1], 31500 nM (active) in experiment [2], 28700 nM (active) in [3] and 35600 nM (active) in [4]. The outcome is “inactive” in the experiment with CD40, CD40 (gene 958) [5]; “inactive” in experiment [6]; “inactive” in experiment [7]; “inactive” in experiment [8]; “inactive” in [9]; “inactive” in experiment [10]. For the same compound, the outcome in [11] is “inactive”; in experiment [12] it was “inactive”; in experiment [13], “inactive”; in experiment [14] it was “inactive”; in experiment [15], “inactive”; with CD40, CD40 (gene 958) [16] it was “inactive”. The outcome with CD69, CD69 (gene 969) is “inactive”; in experiment [17], “inactive”; in experiment [18], “inactive”.

As for `C=CC(=O)OCC(CO)(COC(=O)C=C)COC(=O)C=C`, the AC50 in [1] was 415 nM (active); in [2], 5440 nM (active); in experiment [3] it was 400 nM (active); in [4], 685 nM (active); with CD40, CD40 (gene 958) [5], 454 nM (active); in [6], 311 nM (active). Further, the AC50 in experiment [7] was 3970 nM (active); in experiment [8] it was 749 nM (active); in [9] it was 404 nM (active); in experiment [10] it was 81.6 nM (active); in [11], 118 nM (active); in experiment [12] it was 379 nM (active). Further, the AC50 is 576 nM (active) in experiment [13]; 163 nM (active) in experiment [14]; 140 nM (active) in experiment [15]; 696 nM (active) in the experiment with CD40, CD40 (gene 958) [16]; 384 nM (active) in the experiment with CD69, CD69 (gene 969); 686 nM (active) in [17]. The AC50 in experiment [18] was 333 nM (active).
